Reference: ChEMBL document CHEMBL3988442, “University of Dundee, Small-Polar-MMV Screening Library” (2021)
Screen size: about 48,000 compounds; about 13,000 (27%) showed an effect of 50% or more. The list shows a part of the results.

These compounds were tested on Wolbachia pipientis (assay: Anti-Wolbachia Cell-Based Screen). Details: 5 µM.
Format: functional
Parameters: scale not given: in the data most compounds retested in dose-response had high values

SMILES | Percent Effect [%]
O=C(Nc1cc(Cl)ccc1N1CCCCC1)c1ccccn1 | -5.482
CS(=O)(=O)Cc1cccc(CNS(=O)(=O)c2ccc(F)c(F)c2)c1 | -9.477
CC1COc2ccccc2N1C(=O)c1cscn1 (stereo unspecified) | -0.3654
CN(C(=O)Cn1nc(-c2ccc(F)cc2)oc1=O)C1CCS(=O)(=O)C1 (stereo unspecified) | -25.19
Cc1cnc(C)c(-c2cc(O)c3c(c2)CN(Cc2nccs2)CCO3)n1 | 17.73
c1ccc(-c2cc(CN3C[C@@H]4CC[C@H](C3)N(CC3CCC3)C4)on2)cc1 | 10.47
CC(C)c1cc(CN2CCC(CC(=O)O)CC2)no1 | 25.42
CCNC(=O)NCc1nn(CCN2CCCC2)c(=O)c2ccccc12 | 106.7
CN1CC(=O)N(c2cccnc2)CC12CCN(C(=O)C1CCCCC1)C2.O=C(O)C(F)(F)F.O=C(O)C(F)(F)F (stereo unspecified) | -22.33
Fc1ccc(CN2CCCC3(COCCN(Cc4c[nH]nn4)C3)C2)cc1.O=C(O)C(F)(F)F.O=C(O)C(F)(F)F (stereo unspecified) | -5.043
CCC(CC)c1cc(C(=O)N2CCN(C(C#N)C(C)C)CC2)on1 (stereo unspecified) | -14.62
Cc1nc(CN2C(=O)CC[C@@H]3[C@H]2CCN3C(=O)C2CCOCC2)cs1 | -12.01
CCc1ncncc1C(=O)N1CCN(Cc2c(C)noc2C)CC1 | -0.7919
COc1cccc(CNCc2ccc(NC(=O)NC(C)C)cc2)c1 | 98.55
Cc1n[nH]cc1CNCC(c1cccc(F)c1)N(C)C (stereo unspecified) | -5.12
O=S(=O)(C1CC1)N1CCO[C@@H]2CN(Cc3ccco3)C[C@@H]2C1 | 3.474
CC(=O)N(Cc1noc(C)n1)C1CCN(Cc2ccc(C#N)cc2)C1 (stereo unspecified) | 102.5
Cc1nc(CNC(=O)Nc2ccc3c(c2)CCCN3C)sc1C | 18.83
Cc1cccc(NC2CCN(C(=O)Nc3ccc(F)c(F)c3)CC2)n1 | 86.81
CCN1CCC2(CCN(c3ncccn3)CC2)C1=O.O=C(O)C(F)(F)F | 93.98
O=C(c1ccc(C2CCCO2)s1)N1CCS(=O)(=O)CC1 (stereo unspecified) | -17.24
O=C(CCC1CCCO1)NCc1ccc(Br)cc1F (stereo unspecified) | 24.29

SMILES | Percent Effect [%]
CCc1n[nH]c(C(=O)NCCn2ccc(C)n2)c1C | 161.5
Cc1ccc(CN2CCCC23Cc2ccccc2CNC3=O)cc1 (stereo unspecified) | 128.7
Cc1nn(C)c(C)c1OCC(=O)N1CCC(O)(C(F)(F)F)CC1 | -15.17
CN(C)CC1CN(Cc2c(Cl)ccc3cccnc23)CCO1 (stereo unspecified) | -12.27
NC(=O)C1CCCN1Cc1ccccc1NC(=O)Cc1cccs1 (stereo unspecified) | -13.98
CCCS(=O)(=O)N1CCN(c2cc(-n3cccc3)nc(C)n2)CC1 | 64.17
CC(C)c1cc(NC(=O)CN2CCc3c(nc(C(C)C)n3C)C2)on1 | 6.487
Cn1ncc(C(=O)OCC2CCN(c3ccccc3)C2)c1C(F)F (stereo unspecified) | 4.797
CCS(=O)(=O)CC(=O)Nc1cccc2c1CN(CC(C)C)C2 | -13.69
CC(=O)N1CCc2c(nc(N(C)C)nc2NCc2cccs2)C1 | 5.703
CCc1n[nH]c(C2CN(C(=O)c3cc(C4CC4)on3)CCO2)n1 (stereo unspecified) | 117.8
CCc1ccc(C(=O)N2CCN(Cc3ccc(F)cc3)CC2)s1 | -10.91
COC(=O)c1ccc2ccn(CC3CCCN(C)C3)c(=O)c2c1 (stereo unspecified) | -29.85
COCCc1noc(CN2C(=O)OC[C@@H]2C(C)C)n1 | -4.227
O=C(c1ccc[nH]1)N1CCc2ccc(S(=O)(=O)N3CCOCC3)cc2C1 | 99.23
CCC(CC)NC(=O)CN1CCN(C(=O)N(C)C)CC1 | 29.72
CSc1ccc(-c2nc(CN3CCC(NC(C)=O)C3)c(C)o2)cc1 (stereo unspecified) | -8.203
CCN1C(=O)C2(CCOCC2)c2cc(NC(=O)c3cnccn3)ccc21 | -0.09306
COc1ccc(CNC2CCN(CCc3ccncc3)CC2)cc1O | -10.08
Cc1noc(C)c1CN1CCc2nn(C(C)C)c(=O)cc2C1 | -7.391
O=C(Cc1cccs1)N1CCCCC1c1ccn2ccnc2n1 (stereo unspecified) | 83.71
Cc1ccc(CNC(=O)N2CCCCC2CCNS(C)(=O)=O)cc1 (stereo unspecified) | -22.58

SMILES | Percent Effect [%]
CN(Cc1ccsc1)Cc1nc(-c2cnccn2)no1 | -7.726
CN1C(=O)CCCC12CCCN(C(=O)c1cccc(C(F)(F)F)c1)C2 (stereo unspecified) | 112.4
CC(=O)NCCc1ncnn1-c1ccc(F)c(Cl)c1 | -4.574
CC(C)c1nc(S(=O)(=O)Nc2ccnn2C2CCCC2)c[nH]1 | -16.48
Cc1ccc(S(=O)(=O)Cc2nsc(N(C)C)n2)c(C)c1 | -1.61
Cc1ccc(CNC(=O)c2c[nH]nc2NC(=O)COCC2CC2)cc1 | -19.21
Cc1sc(-c2ccco2)nc1C(=O)N(CC(N)=O)C1CCCC1 | -7.156
Cc1nc(C)n(C2CCCN(C(=O)c3ccc(N(C)C)nn3)C2)n1 (stereo unspecified) | -4.997
CCn1cc(C#N)c(=O)c2cc(Br)ccc21 | -20.97
Cc1cccc(N2CC3(CCN(c4nncs4)C3)CC2=O)c1 (stereo unspecified) | 106.3
Cc1cc(CNC(=O)c2cc(NC(=O)C(C)C)ccc2Cl)no1 | 18.73
CCN1CCN(CCNC(=O)c2sc(C(C)C)nc2C)CC1 | 114.4
Cc1cc(C)n(C2CCCN(C(=O)C3=NN(C)C(=O)CC3)C2)n1 (stereo unspecified) | -1.412
CN(C)C(CNC(=O)c1cc2c([nH]c1=O)CCCC2=O)c1ccsc1 (stereo unspecified) | 7.24
COCCN(Cc1cccs1)C(=O)C1CCCN(C(N)=O)C1 (stereo unspecified) | 11.05
Cn1nccc1C(=O)N1CCCC2(CCN(c3ccsc3)C2=O)C1 (stereo unspecified) | 54.5
O=C(NCCc1cscn1)c1coc(CN2CCOCC2)c1 | -2.273
Cc1ccc(CN2CC[C@H](c3nc4cccc(C(N)=O)c4[nH]3)C2)cc1 | -7.444
Cc1nn(C)c(C)c1C1COCCN1C(=O)NC1CC1 (stereo unspecified) | -3.324
COc1c(CNC2(c3ccc(Cl)cc3)CCC2)c(C)nn1C | -12.89
CC(C)C1CN(C(=O)c2ccc(C(N)=O)cc2)CCS1 (stereo unspecified) | 0.1325
COC[C@@]12CC[C@@H](N3CCOCC3)C[C@H]1CCN(c1ncccc1F)C2 | -2.051

SMILES | Percent Effect [%]
Cc1cc(Br)cnc1NCCN1CCC(N(C)C)CC1 | 23.33
CCn1c(N)nc2cc(C(=O)N3CCC(N4CCCC4)CC3)cnc21 | -1.571
O=C(CN1CCS(=O)(=O)CC1)NC1CCOc2ccccc21 (stereo unspecified) | 5.265
Cc1cccc(CN2CCC(c3nnsc3S(C)(=O)=O)CC2)n1 | 122.9
CCCC(=O)N1CCN(CCN(C)C)c2nc(C)ccc2C1.O=C(O)C(F)(F)F.O=C(O)C(F)(F)F | -16.06
CCN(C(=O)NCc1ccc(C)cc1OC)C(C)c1cccnc1 (stereo unspecified) | 2.223
CCC(NCCn1cc(C)cn1)C(=O)Nc1cc(C)on1 (stereo unspecified) | -26.17
COc1ccccc1C1Cn2ccnc2CN1Cc1c[nH]nc1C (stereo unspecified) | 158.2
Cc1nc(C)c(CNC[C@@]2(COc3cccnc3)C[C@@H](O)[C@@H](O)C2)s1.Cl.Cl | 0.5308
CCc1nc2n(n1)CC(NCc1ccccc1OCC(=O)NC)CC2 (stereo unspecified) | 0.2163
CCN(C)C(=O)c1cccc(C(=O)N(C)Cc2cccc(O)c2)c1 | 101.4
COCCC(=O)N1C[C@H]2CCC[C@@]2(COC)C1 | 114
CN1C(=O)[C@H]2CC[C@@H]1CN(C(=O)c1sccc1S(N)(=O)=O)C2 | 0.6963
CN(C)CC1CN(Cc2nnc(-c3ccccc3Cl)o2)CCO1 (stereo unspecified) | 1.962
Cn1ccc(CN2CCC(NC(=O)Cc3ccccc3)CC2)cc1=O | -4.576
CNC(=O)c1cccc(CN2CCN(c3ccncc3)CC2)c1 | 83.93
CCCn1cc(CN2CCC(c3[nH]ncc3S(C)(=O)=O)C2)cn1 (stereo unspecified) | 113
O=C(NCc1ccccc1OCCO)Nc1ccc2c(c1)CCC2 | 17.01
Cc1c(CN2CCCC2(C)C(=O)NC2CCCC2)cnn1C (stereo unspecified) | 156.7
Cc1nc(C(=O)N2CCN(C(=O)N(C)C)[C@@H]3CS(=O)(=O)C[C@@H]32)cs1 | -0.3934
CC(=O)N1CCCC1c1nnn2cc(Nc3ccccc3)ccc12.O=C(O)C(F)(F)F (stereo unspecified) | -10.64
Cc1nc(C)n(CC2CCCN2CCc2cccs2)n1 (stereo unspecified) | -19.79

SMILES | Percent Effect [%]
CC(C)c1nc(/C=C/c2ccc(O)c(Cl)c2)ncc1C(=O)O | 6.301
CCc1nnc(CN2CCCCC2Cn2nc(C)nc2C)o1 (stereo unspecified) | 93.98
CCC(C)(NCc1cccc(NC(C)=O)c1)c1nc(C)cs1 (stereo unspecified) | -6.571
CC(NC(=O)CSCC#N)c1ccccc1 (stereo unspecified) | 5.295
CNCC(=O)Nc1cccc(-c2cnc(NCCS(C)(=O)=O)nc2)c1 | 116.8
COC(=O)CSCc1noc(-c2ccc(C)cc2)n1 | -9.658
CCN1CCn2nc(CCC(=O)N3CCCC3)cc2C1 | 0.2115
COc1ccccc1CCNS(=O)(=O)N1CCOCC1 | 112
Cc1nn(C)c(C)c1CCC(=O)N1CCCOC(Cn2cccn2)C1 (stereo unspecified) | -1.849
CSCCN(C)Cc1ccc(F)cc1C#N | -7.692
O=C(C1CCOCC1)N1CCN2C(=O)N(Cc3ccc(F)cc3)C[C@H]2C1 | -6.376
CN(C)C(=O)c1ccc(C(C(=O)O)N(C)Cc2ccccc2Cl)cc1 (stereo unspecified) | 24.87
Cc1nc(CNCc2ccc(N3CCC(CO)CC3)nc2)cs1 | -0.2455
COc1nn(C)c2c1CCCN(S(=O)(=O)c1cccc(C)c1)C2 | 0.0765
CN(C)C(=O)NCC1CC2(CO1)CN(c1nncs1)C2 (stereo unspecified) | 109.2
Cc1nc(C)n(CC2CN(CCCc3ccccc3)CCO2)n1 (stereo unspecified) | -18.17
CCCn1cnnc1CNC(=O)CC1C(=O)NCCN1C(C)C (stereo unspecified) | -4.75
CCOc1ccc(Cl)c(C(=O)N2CCN(C(=O)c3ccoc3C)CC2)n1 | -0.3279
